These entries were drawn from the full list.
aSyn 5UTR act: Activators via SNCA 5'UTR binding, MLPCN | 300,000 compounds, 7.1% hits | AID 1814, 2009 | alpha-synuclein 5'UTR reporter, activators screen | activity score, % (tested at 7.5 µM), hits read low; in the data active = activity score below about -60%
Starred values were filed as active, the others as inactive.

SMILES	aSyn 5UTR act
O=C(Nc1nc(-c2ccc(Cl)cc2)cs1)C1CCCO1 (stereo not given)	-90.1*
COc1ccc2nc(-c3ccccc3)cc(OC)c2c1	-106.5*
Cc1ccnc(NC(=O)c2sc3cc(Cl)ccc3c2Cl)c1	-139.6*
COc1ccc(Nc2nc3ccccc3s2)cc1	-159.5*
Oc1ccc(Br)cc1-c1ccn[nH]1	-69.2*
CCOc1ccccc1C1CC(=O)Nc2cc3c(cc21)OCO3 (stereo not given)	66.1
CC(/C=N/NC(=O)c1ccncc1)=C\c1ccc(C(C)C)cc1	-146.4*
O=C(Cc1ccc(Cl)cc1)Nc1ccc(Br)cn1	-66.0*
COc1cc(/C=N/NC(=O)c2cc(-c3ccccc3)sc2N)cc(OC)c1OC	-70.0*
COc1ccc(-c2cc(C(=O)Nc3cc(Cl)ccc3O)no2)cc1	-155.6*
Cc1cc(SCC(=O)c2cc3ccccc3o2)nc2ccccc12	-73.2*
O=C(Cc1ccc(-c2ccccc2)cc1)NCc1ccccc1	104.5
O=C(COC(=O)c1ccc2c(c1Cl)C(=O)c1ccccc1C2=O)NC1CC1	-66.4*
CCOC(=O)C1(CCOc2ccccc2)CCN(Cc2ccc(O)c(Cl)c2)CC1	108.4
N#Cc1c(NC(=O)CSc2ncn[nH]2)sc2c1CCCC2	84.1
COC(=O)CCc1sc(Nc2ccccc2)nc1-c1ccc(OC)cc1	-62.0*
Cc1cc(/C=N\NC(=O)c2cccs2)c(C)n1-c1ccc2ncccc2c1	-144.8*
COc1ccc(NC(=O)C=C(C)C)cc1Cl	-122.2*
COc1ccc(C(=O)/C=C/Nc2cccc(O)c2)cc1	-93.8*
Cc1ccc(O)c(NC(=O)c2noc(C(C)C)c2[N+](=O)[O-])c1	-86.3*
Cc1cccc(N2Cc3ccc(Br)cc3C2)c1	-124.7*
COCc1cc(C)nc(SCC(=O)Nc2ccc3c(c2)OCO3)c1C#N	-70.4*
Cn1c(NCc2cccs2)nc2ccccc21	-63.5*
N#C/C(=C/c1ccc(N2CCCCC2)o1)C(=O)Nc1ccc2ccccc2c1	-110.0*
Cc1csc(NC(=O)c2ccoc2C)n1	-190.7*
SMILES	aSyn 5UTR act
Cc1ccc2c(Cl)c(C(=O)NCCc3ccccc3)sc2c1	-165.8*
COc1cccc(NC(=O)C(=O)N2CCOCC2)c1	-172.8*
O=C(NCCc1cccs1)c1ccc(Cl)c(Cl)c1	-208.8*
O=C(Nc1cccc(O)c1)c1cccc(S(=O)(=O)N2CCCCCC2)c1	-84.9*
CC(C)C(OC(=O)c1ccccc1)c1nccc2ccccc12 (stereo not given)	-115.9*
Cc1ccnc(NC(=O)Nc2ccc3c(c2)N(C)C(=O)CS3)c1	-96.9*
COCCCNc1nc(N)c([N+](=O)[O-])c(NC2CCCCC2)n1	90.1
Cc1cc2nc(/C=C/c3cccnc3)[nH]c2cc1C	92.1
Cc1ccc(N=C/C(C(=O)C(F)(F)F)=C(\O)c2ccco2)cc1Cl	-183.7*
COc1cc2c(cc1OC)C(C)N(C(=O)c1cc(C)on1)CC2 (stereo not given)	97.1
CCCc1cc(=O)oc2cc(OCC(=O)Nc3ccccn3)ccc12	-91.7*
CCN1C(=O)/C(=C/c2nc3ccccc3c(=O)n2-c2ccccc2)c2ccccc21	-104.3*
COc1ccc(OC)c(NC(=O)c2ccccc2OC(C)=O)c1	-68.9*
COc1ccccc1CCCNC(=O)C1CCC(=O)N(Cc2ccccc2F)C1 (stereo not given)	-130.4*
COc1ccc(-c2csc(Nc3cccc(C)n3)n2)cc1	-231.9*
O=c1n(Cc2ccccc2Cl)nc2n1-c1ccccc1SC2	-87.2*
Cc1cccc(NC(=O)Cc2noc3ccccc23)c1	-82.3*
O=C(NC(C(=O)c1ccccc1)N1CCOCC1)c1ccccc1 (stereo not given)	-66.7*
CNc1ncc(C(=O)c2ccc(F)cc2)s1	-111.6*
CC(=O)c1ccc(OCc2cc(C(=O)NC3CCCCC3)no2)cc1	-80.7*
CN(C)c1ccc(P(=O)(Nc2ccc([N+](=O)[O-])cc2)N2CCOCC2)c(NC(=O)c2cccs2)c1 (stereo not given)	-66.2*
COC(=O)c1sccc1-c1ccc(/C=N/OC(=O)c2ccccc2)o1	-69.0*
COc1ccc(Nc2ccc([N+](=O)[O-])cn2)cc1	-120.4*
Cc1cccc(-n2ncc3c(NCCCO)ncnc32)c1	-100.5*
Cc1cc(-c2ccccc2)nc(Cl)c1C#N	-79.6*
SMILES	aSyn 5UTR act
Cc1nn(Cc2c(F)c(F)c(F)c(F)c2F)c(C)c1NC(=O)c1cccc(COc2ccccc2Cl)c1	-96.9*
Oc1ccccc1-c1cc(-c2cccc(F)c2)n[nH]1	-233.9*
O=C(c1ccco1)N1N=C(c2ccc3nccnc3c2)CC1c1ccccc1 (stereo not given)	-67.4*
O=C(Cc1ccccc1F)Nc1ccccc1-c1ccccc1	-85.2*
CCOC(=O)c1c(C)[nH]c(C(=O)OCC(=O)NCCc2ccc(OCC)c(OCC)c2)c1C	60.1
O=C(CN(c1ccc(Cl)cc1)S(=O)(=O)c1ccc(Cl)c([N+](=O)[O-])c1)NCCc1ccccc1	105.8
CCCCNC(=O)CCC(=O)Nc1ccc2nc(N3CCC(C)CC3)cc(C)c2c1	-68.6*
CCc1ccc(NC(=O)c2ccccc2Br)cc1	-144.3*
CC(C)(C)Cc1nnc(NC(=O)c2ccc3c(c2)OCO3)s1	-112.0*
COc1ccc(N/C=C/C(=O)c2cc(OC)c(OC)c(OC)c2)cc1	60.2
N#C/C(=C\c1ccc(O)c([N+](=O)[O-])c1)c1nc2ccccc2s1	-66.4*
CC(=O)c1ccc(NC(=O)CSc2nc(N)c3cc4c(nc3n2)CCCC4)cc1	-78.9*
Cc1ccc(S(=O)(=O)c2nc(S(=O)(=O)CCO)sc2N2CCOCC2)cc1	-95.9*
O=C(Cc1ccccc1)Nc1ccc(N2CCOCC2)cc1	-72.9*
CC(=O)c1ccc(NC(=S)N2CCCC(CO)C2)cc1 (stereo not given)	-82.3*
Cc1cc(Nc2ccccc2)n2nc(C)c(-c3ccccc3)c2n1	-64.0*
COc1ccc(-c2cc(-c3ccccc3)n[nH]2)c(O)c1	-216.8*
O=C(/C(=C(\[O-])c1ccccc1)[n+]1ccc2ccccc2c1)c1ccccc1	-71.7*
CCCNC(=S)Nc1ccc(Nc2ccccc2)cc1	-86.7*
Cc1ccc2[nH]cc(/C=C/c3cc[n+](C)cc3)c2c1	64.5
c1ccc2c(COn3nnc4ccccc43)cccc2c1	-222.8*
Cc1ccc(NC(=O)Cc2noc3ccccc23)nc1	-69.2*
COc1cc(/C=N/Nc2nc3ccccc3o2)cc(OC)c1O	-86.2*
COC(=O)Cc1c(C)c2ccc(OCC(C)=O)c(C)c2oc1=O	-123.6*
COc1cccc(C(=O)NCCSc2ccc(F)cc2)c1	-156.9*
SMILES	aSyn 5UTR act
Cc1ccccc1OCc1n(CC(=O)OC2CC(C)CCC2C(C)C)c2ccccc2[n+]1C (stereo not given)	84.8
CCN(CC)c1ccc2c(-c3ccc(S(=O)(=O)O)cc3S(=O)(=O)[O-])c3ccc(=[N+](CC)CC)cc-3oc2c1	80.2
Cc1ccc(NC2=CC(=O)C(=O)c3ccccc32)cc1	102.9
Oc1cccc(NC(=S)N=Nc2c(O)[nH]c3ccccc23)c1	-158.2*
CCCC(=O)Nc1ccc2nn(-c3ccc(OC)cc3)nc2c1	-121.5*
COc1ccc(/C=C/C(=O)Oc2cccc(/C=N/NC(=O)c3cccc(F)c3)c2)cc1	-150.7*
COc1ccc(C(=O)Nc2nc3ccccc3[nH]2)cc1OC	-147.1*
O=C(Nc1ccc2nc(-c3ccccc3)[nH]c2c1)c1ccco1	-205.3*
Cc1ccc(NC(=O)CS(=O)c2ccccc2N)c(C)c1 (stereo not given)	-95.9*
N#Cc1c(/N=C/c2ccc(-c3ccccc3C(=O)O)o2)sc2c1CCCC2	-77.5*
CC(C)(C)C(=O)c1sc(Nc2ccccc2)nc1N	-179.5*
Cc1no[n+]([O-])c1COc1ccccc1/C=N/n1nnnc1N	-99.3*

Assay outcomes as filed in PubChem.
